Bioassay records from PubChem BioAssay.
AGP1 TOR yeast = modulators of AGP1-GFP expression in yeast TOR pathway, primary screen, cell-based, multiplex flow cytometry, S. cerevisiae, MLPCN library; 3 h; GFP as percent of DMSO wells; GFP response vs DMSO, % at 10 µM; actives 0.02% (n = 320,000); AID 2066, 2009;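 active = GFP response relative to DMSO above a set limit, near screen average plus 3 SD, cut at about 150% in these data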;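 also: median GFP channel fluorescence of the gated AGP1 strain per well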
RPL19A TOR yeast = RPL19A-GFP expression modulators in yeast, primary screen, cell-based, S. cerevisiae, multiplex flow cytometry, MLPCN | percent response vs DMSO, % at 10 µM | AID 2025, 2009 | S. cerevisiae RPL19A-GFP strain, 3 h; hits give low values | actives 0.3% (n = 330,000);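 active = percent response vs DMSO below 50%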;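 also: median channel GFP fluorescence of the barcoded RPL19A-GFP strain; ratio of sample median GFP to plate DMSO average so 100% = DMSO; lower means less RPL19A-GFP as with rapamycin TOR inhibition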
MEP2-GFP yeast = modulators of MEP2-GFP levels in yeast, primary screen, S. cerevisiae, multiplex flow cytometry, MLPCN library; actives 0.51% (n = 330,000); S. cerevisiae MEP2-GFP strain, 3 h; 100% = DMSO control level; GFP response vs DMSO, % at 10 µM; AID 2016, 2009;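 active = GFP response versus DMSO above a set limit, roughly screen mean plus 3 SD, cut at about 180% in these data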;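 also: median GFP fluorescence of the barcode-gated MEP2-GFP cells per well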
CIT2-GFP yeast = modulators of CIT2-GFP expression in yeast, primary screen, S. cerevisiae, GFP fusion, multiplex flow cytometry, MLPCN library | S. cerevisiae CIT2-GFP strain, 3 h; 100 means same as DMSO wells | GFP response vs DMSO, % at 10 µM | actives 0.065% (n = 320,000);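 active = GFP response relative to DMSO above a set limit, near the screen mean plus 3 SD, cut at about 150% in these data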;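 also: ratio of well median GFP fluorescence to mean of DMSO wells on the plate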
LAP4 TOR yeast = modulators of LAP4-GFP expression in yeast, primary screen, S. cerevisiae, multiplex flow cytometry, MLPCN library. GFP response vs DMSO, % at 10 µM. AID 2023, 2009. 3 h; median GFP as percent of DMSO wells. actives 0.34% (n = 320,000);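 active = GFP response vs DMSO above a set limit, about the screen mean plus 3 SD, cut at about 150% in these data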
LAP4 cherry2 = LAP4-GFP expression modulators in yeast, confirmation, cell-based, second cherry pick, flow cytometry. shares compounds with LAP4 TOR yeast. S. cerevisiae LAP4-GFP strain, 3 h. GFP response vs DMSO, % at 10 µM. actives 20% (n = 590). AID 2621, 2010;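 active = GFP signal as percent of the solvent control above about 150%, meaning raised reporter expression, limit read from the data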;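 also: ratio of well median GFP fluorescence to plate DMSO mean so 100% = DMSO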
MEP2 cherry2 = modulators of MEP2-GFP levels in yeast, confirmation, S. cerevisiae, flow cytometry GFP, second cherry picks; GFP response vs DMSO, % at 10 µM; S. cerevisiae MEP2-GFP strain, 3 h; actives 10% (n = 590); AID 2622, 2010; shares compounds with LAP4 TOR yeast;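 active = GFP signal above 150% of the solvent control wells, that is a rise of more than half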;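 also: median channel GFP fluorescence of all gated yeast cells per well; ratio of median GFP to plate DMSO average so 100% = DMSO level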
RPL19A GFP CP2 = RPL19A-GFP modulators in TOR pathway yeast, confirmation, cell-based, S. cerevisiae, flow cytometry, second cherry pick. shares compounds with LAP4 TOR yeast. S. cerevisiae RPL19A-GFP strain, 3 h; hits give low values; 100% means same as DMSO wells. GFP response vs DMSO, % at 10 µM. actives 3% (n = 590);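 active = under 65% GFP response relative to DMSO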;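 also: median GFP channel fluorescence per well over the all cells gate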
CIT2 GFP CP2 = modulators of CIT2-GFP expression in yeast, confirmation, flow cytometry, second cherry pick, single plex | shares compounds with LAP4 TOR yeast | S. cerevisiae CIT2-GFP strain, 3 h; DMSO control wells read 100% | GFP response vs DMSO, % at 10 µM | actives 8% (n = 590);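 active = GFP response vs DMSO above about 150%, limit read from the data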;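 also: median green fluorescence per well over all gated yeast cells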
AGP1-GFP pick2 = AGP1-GFP expression modulators, hit retest, confirmation, cell-based, flow cytometry, S. cerevisiae, cherry pick set 2 | shares compounds with LAP4 TOR yeast | S. cerevisiae AGP1-GFP strain, 3 h | percent response vs DMSO, % at 10 µM | 590 tested, under 10 active | AID 2643, 2010;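 active = over 150 percent of DMSO response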;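 also: median GFP channel fluorescence over all cells without mother daughter split; sample median GFP divided by mean DMSO control so 100% equals DMSO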
Yeast autofluor = compound autofluorescence in yeast s288c, dose response, artefact control for yeast TOR pathway GFP screen, s288c strain. shares compounds with LAP4 TOR yeast. S. cerevisiae s288c, 520 nm autofluorescence, flow cytometry, 3 h; hits give high values; zero means same as solvent-only cells. fluorescence change (kMESF span) at 33 µM. 610 tested, under 10 active. AID 2757, 2010;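 active = fluorescence span over the dose series, or activity score, above about 33, limit read from the data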
Active calls of the source: *; . = not tested or not shown. Compounds with a hit are over-represented: about 0.92% of the library has one in this group of screens.

SMILES | AGP1 TOR yeast | RPL19A TOR yeast | MEP2-GFP yeast | CIT2-GFP yeast | LAP4 TOR yeast | LAP4 cherry2 | MEP2 cherry2 | RPL19A GFP CP2 | CIT2 GFP CP2 | AGP1-GFP pick2 | Yeast autofluor
O=S(=O)(c1ccccc1)c1ccc(C(F)(F)F)cn1 | . | 92.4 | 92.8 | 94.7 | 102.1 | . | . | . | . | . | -0.2
Cc1ccc(C(=O)N/C(=C\c2cn(C)c3ccccc23)C(=O)NCCCn2ccnc2)cc1 | 92.2 | 100.5 | 106.5 | 101.5 | 99.8 | . | . | . | . | . | .
COc1ccc(-c2c(C(C)=O)c(C)nc3sc4c(=N)n(N)cnc4c23)cc1 | 113.0 | 107.4 | 112.5 | 109.8 | 105.9 | . | . | . | . | . | .
CN(CCOc1ccccc1)C(=O)c1ccc(Cl)c(S(=O)(=O)N2CCCCC2)c1 | 99.1 | 97.4 | 97.6 | 94.8 | 101.5 | . | . | . | . | . | .
COc1cc(C=C2C(=O)c3ccccc3C2=O)cc(OC)c1OC | 88.8 | 99.7 | 89.8 | 88.6 | 121.0 | 105.2 | 103.1 | 93.3 | 96.0 | 103.4 | 0.2
O=C(NC(=S)Nc1ccc2oc(=O)ccc2c1)c1cccc(Cl)c1 | 23.1 | 54.9 | 139.2 | 105.6 | 86.8 | 97.1 | 103.2 | 102.3 | 100.7 | 101.6 | 0.2
Cc1noc(C)c1C(=O)Nc1ccc(F)cc1 | 109.9 | 103.0 | 97.0 | 92.8 | 123.1 | . | . | . | . | . | .
CC1CCCC(NC(=O)CN(C)CC(=O)Nc2cccc(F)c2)C1C (configuration not stated) | 133.7 | 79.8 | 155.1 | 127.0 | 171.9* | 99.2 | 99.6 | 99.7 | 97.3 | 99.0 | .
COc1cccc(CN2C(=O)C(C)N(C(=O)c3c(F)cccc3F)c3ccccc32)c1 (configuration not stated) | 101.0 | 102.5 | 97.2 | 94.7 | 99.4 | . | . | . | . | . | .
Cn1c(=O)c(C(=O)NNC(=O)c2ccc(Br)cc2)c(O)c2ccccc21 | 72.3 | 63.6 | 127.7 | 90.4 | 127.0 | 161.5* | 164.7* | 79.4 | 81.4 | 85.6 | 2.5
O=C1C(=O)N(CCN2CCOCC2)C(c2cccc(Cl)c2)/C1=C(\O)c1ccc2c(c1)OCCO2 (configuration not stated) | 27.0 | 50.1 | 136.2 | 107.0 | 93.0 | 100.0 | 98.2 | 96.7 | 112.0 | 97.9 | .
CN(CC(=O)Nc1cccc(F)c1)C(=O)c1cc(S(=O)(=O)N(C)C)ccc1N1CCCC1 | 73.7 | 97.6 | 90.7 | 84.0 | 67.8 | . | . | . | . | . | .
CSCc1ccc(C(=O)N2CCC(CCC(=O)N(C)Cc3ccccc3)CC2)o1 | 100.7 | 101.5 | 95.0 | 98.8 | 95.9 | . | . | . | . | . | .
Cc1ccc(/C=C/C(=O)c2ccc([N+](=O)[O-])o2)cc1 | 87.8 | 98.8 | 96.7 | 87.2 | 175.6* | . | . | . | . | . | 1.94
COc1ccc(CCN(C)C(=O)CN2C(=O)NC3(CCCCC3C)C2=O)cc1OC (configuration not stated) | 104.2 | 99.9 | 101.6 | 109.6 | 98.2 | . | . | . | . | . | .
O=C(c1cccc(Cl)c1)N1CCC(N2CCC(C(=O)N3CCOCC3)CC2)CC1 | 100.1 | 102.8 | 95.7 | 101.5 | 93.3 | . | . | . | . | . | .
